# Shown are actives, neighbours in structure and some others; about 3.1% of the full set was active somewhere.
# ERAP1 HTS inh: human ERAP1 aminopeptidase inhibitors, primary screen, biochemical, single point, plate reader; recombinant ERAP1, Leu-AMC fluorescence, 60 min; inhibition, % at 10.7 µM; 340,000 compounds, 0.15% hits; AID 652197, 2013;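 active means mean replicate inhibition of at least 30%, or all replicates individually reaching that 30% level; inactive means mean below 30% and not every replicate reaching it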;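 further: 0% = neutral control wells and 100% = L-leucinethiol positive control wells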
# Target sequence (Q9NZ08 whole entry, looked up): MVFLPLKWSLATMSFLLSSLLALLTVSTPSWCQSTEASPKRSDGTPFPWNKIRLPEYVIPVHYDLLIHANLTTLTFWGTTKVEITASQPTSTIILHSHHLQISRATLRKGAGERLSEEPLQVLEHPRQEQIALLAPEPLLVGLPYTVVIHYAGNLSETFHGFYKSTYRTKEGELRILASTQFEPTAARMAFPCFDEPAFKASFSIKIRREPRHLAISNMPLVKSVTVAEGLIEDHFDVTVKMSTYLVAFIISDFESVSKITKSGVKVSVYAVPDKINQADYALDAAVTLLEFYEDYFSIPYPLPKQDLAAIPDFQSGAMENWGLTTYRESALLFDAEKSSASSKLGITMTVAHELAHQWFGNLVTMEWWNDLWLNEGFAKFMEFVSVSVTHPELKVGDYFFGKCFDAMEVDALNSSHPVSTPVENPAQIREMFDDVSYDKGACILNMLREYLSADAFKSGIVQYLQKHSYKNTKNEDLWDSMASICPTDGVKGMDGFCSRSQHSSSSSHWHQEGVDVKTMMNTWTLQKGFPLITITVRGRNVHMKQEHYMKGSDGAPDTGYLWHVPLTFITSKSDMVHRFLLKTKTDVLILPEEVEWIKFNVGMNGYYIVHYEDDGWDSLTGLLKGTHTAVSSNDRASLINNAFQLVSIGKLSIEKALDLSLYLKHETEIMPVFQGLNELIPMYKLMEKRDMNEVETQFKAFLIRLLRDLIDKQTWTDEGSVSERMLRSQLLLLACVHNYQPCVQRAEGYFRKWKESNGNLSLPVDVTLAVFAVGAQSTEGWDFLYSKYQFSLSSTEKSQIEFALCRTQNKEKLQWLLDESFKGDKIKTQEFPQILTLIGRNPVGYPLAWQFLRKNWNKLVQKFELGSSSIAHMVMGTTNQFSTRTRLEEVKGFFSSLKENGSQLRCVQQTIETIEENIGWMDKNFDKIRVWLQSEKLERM
# Casp6 inh: human caspase-6 inhibitors, primary screen, biochemical, VEID-R110 fluorescence, single point, set 2; P55212; purified caspase-6, Z-VEID-R110 cleavage fluorescence; inhibition, % at 12.5 µM; 350,000 compounds, 0.53% hits; AID 686996, 2013;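 active means mean inhibition across replicates at least about 35%, with every replicate also reaching that limit, limit read from the data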;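 further: 0% = median of neutral control wells and 100% = no fluorescence left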
# SIRT5 inh: SIRT5 desuccinylase inhibitors, primary screen, biochemical, fluorescence imaging, single point, set 5; Purified SirT5, succinyl-peptide AMC, trypsin-coupled fluorescence; inhibition, % at 15 µM; 330,000 compounds, 1.1% hits; AID 652115, 2013; in the data active means inhibition above about 15%
# FGF22 binding: binders of human FGF22 protein, primary screen, FGF22 synaptogenesis inhibitor project, biophysical, thermal shift, single point; Fibroblast growth factor 22 (Homo sapiens), Q9HCT0; recombinant FGF22 thermal shift, SYPRO orange fluorescence; percent of sucrose octasulfate shift, DMSO zero; activity (Tm shift, normalised), % at 9.99 µM; 340,000 compounds, 1.5% hits; AID 651658, 2012;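 active means mean Tm shift, scaled 0 neutral to 100 positive control, at about 1.3% or above, every replicate too, limit read from the data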
# An asterisk follows results filed as active; x = not tested or not shown; ! = not active in a repeat.
SMILES,ERAP1 HTS inh,Casp6 inh,SIRT5 inh,FGF22 binding
N#CCC(=O)N/N=C/c1ccc(OCc2ccccc2)cc1,0,0,0,43*
CNC[C@@H]1Oc2cc(-c3cccc(C(=O)N(C)C)c3)ccc2S(=O)(=O)N([C@H](C)CO)C[C@H]1C,-2,-1,-3,0
Cc1ccc(-c2ccc(CN3C(C)C(=O)N(Cc4cn(Cc5ccco5)nn4)CCS3(=O)=O)cc2)c(C)c1 (stereo not given),8,1,27*,0
CC[C@]12c3[nH]c4ccc(Cl)cc4c3CCN1C(=O)[C@@H](CC(=O)NCCC1=CCCCC1)C[C@@H]2C(=O)N1CCN(C(=O)C2CC2)CC1,-2,0,18*,0
Nc1c(C(=O)N/N=C/c2cccnc2)oc2nc(-c3ccccc3)cc(-c3ccco3)c12,1,6,1,0
O=C(O)c1cccc(-n2cccc2/C=C2/NC(=O)N(Cc3ccccc3F)C2=O)c1,0,76*,0,0
Cc1c(NC(=O)c2ccccc2NC(=O)c2ccccc2)cccc1C(=O)O,-9,1,1,0
COc1ccccc1NC(=O)N1CC(=O)N2[C@H](CO)[C@@H](c3ccc(C#Cc4ccc(F)cc4)cc3)[C@@H]2C1,1,1,10,x
COc1ccc2c3c([nH]c2c1)[C@H](CO)N(CC1CCOCC1)CC31CN(C(=O)C2CCOCC2)C1,4,11,-4,0
Cc1ccc(S(=O)(=O)N2[C@@H](c3ccccc3)C(C(=O)O)=CC[C@H]2c2ccc(Cl)cc2)cc1,-1,0,26*,0
CC(C)NC(=O)N(C)C[C@H]1OCCCC[C@H](C)Oc2ccc(NC(=O)c3ccccc3)cc2C(=O)N([C@@H](C)CO)C[C@@H]1C,0,0,5,0
[O-]/[N+](=C\c1ccccc1)c1ccccc1,-2,-2,x,0
C=CC(=O)N(CCC)C(c1ccccc1)c1ccccc1OC (stereo not given),0,0,21*,0
COc1ccc(S(=O)(=O)Oc2cccc(/C=N/N=C3/NC(=O)C(CC(=O)O)S3)c2)cc1 (stereo not given),-22,5,1,2.6*
COc1cccc(C#Cc2ccc([C@@H]3[C@H]4CN(C(=O)c5ccccc5)CC(=O)N4[C@H]3CO)cc2)c1,-1,0,12,-1
O=c1cc(-c2ccc(O)cc2)oc2cc(O)c(C3OC(CO)C(O)C(O)C3O)c(O)c12 (stereo not given),13,37*,x,0
CCC1CCCCN1CCCNC(=O)c1c(O)nc2ccccn2c1=O (stereo not given),-8,-34,32*,0
C=CCOC(=O)C1=C[C@@H](c2ccc(Br)cc2)C[C@@H](OCc2ccc(CO)cc2)O1,-5,0,26*!,0
COCC(=O)N1CC[C@@H]2[C@H](CO)Nc3ccc(C#Cc4ccc(OC)cc4)cc3[C@@H]21,2,-5,8,0
CCOC(=O)c1cnc2ccccc2c1Nc1ccc(C(=O)O)cc1,4,-2,3,44*
Cc1cc(NC(=O)c2ccccc2)ncc1NC(=O)c1cccs1,0,1,-1,0
CCCc1cn(CC[C@@H]2CC[C@@H](NC(=O)C3CC3)[C@@H](CO)O2)nn1,0,-3,3,0
COc1cc(O)c(CC=C(C)C)c(O)c1C(=O)CCc1ccc(O)cc1,6,-1,x,1
Cc1cc(O)c(N)c(C)c1Cl,6,0,1,43*
Cc1nc2cc(C(=O)O)ccc2n1-c1ccccc1,5,-1,-2,0
SMILES,ERAP1 HTS inh,Casp6 inh,SIRT5 inh,FGF22 binding
Cc1cc2c(NC(=O)CCCC(=O)O)cccc2nn1,5,6,3,0
CN1C(=O)/C(=C2\SC(N3CCCCCC3)=NC2=O)c2ccccc21,4,15,32*,x
O=C(Nc1ccc(CN2CCOCC2)cc1)c1ccc(Cl)cc1Cl,4,2,18*,0
CCCn1c(N)c(N(CCOC)C(=O)c2ccc(-c3ccccc3)cc2)c(=O)[nH]c1=O,-1,1,-5,0
COc1ccc(S(=O)(=O)N(C)C[C@@H]2Oc3ccc(NS(=O)(=O)c4ccc(C)cc4)cc3CC(=O)N([C@H](C)CO)C[C@@H]2C)cc1,x,x,x,0
N#CCc1c(C#N)c(N)nc(N2CCOCC2)c1C#N,x,0,x,0
Nc1ccc(C(=O)OCC(=O)N2CCOCC2)cc1[N+](=O)[O-],-2,0,0,43*
COc1ccc(CN2CCN(C(=O)c3ccc(S(=O)(=O)NCc4ccco4)cc3)CC2)cc1,-3,1,1,x
CCCCn1c(N)c(N(CC)C(=O)c2cc(Br)ccc2Cl)c(=O)[nH]c1=O,-4,-2,-3,44*
CC(C)c1ccc(NC(=O)CNCC(c2ccccc2)N(C)C)cc1 (stereo not given),-3,-2,17*,1
COC(=O)C1=C(C)N(Cc2ccccc2C(F)(F)F)C(=NCc2ccc3c(c2)OCO3)NC1c1ccc(F)cc1 (stereo not given),5,2,0,0
C[C@@H]1CN([C@@H](C)CO)C(=O)c2cc(C#Cc3ccc(F)cc3)cnc2O[C@H]1CN(C)Cc1ccccn1,1,-2,3,0
CCCCNC(=O)COC(=O)c1ccc(C)c(NC(=O)c2ccco2)c1,-2,2,-17,0
C[C@@H]1CCCCO[C@H](CN(C)C(=O)C2CCCCC2)[C@@H](C)CN([C@@H](C)CO)C(=O)c2cc(NS(=O)(=O)c3ccc(F)cc3)ccc2O1,3,0,17*,0
CCc1nnc(NC(=O)c2ccc(OCc3c(C)noc3C)c(OC)c2)s1,4,0,-1,43*
CC(C)CNC(=O)c1cccc2c(-c3ccc(F)c(F)c3)coc12,5,55*,0,0
O=C(CSc1ccc(-c2ccccc2)nn1)c1cccs1,9,3,16*,0

# Source: PubChem BioAssay
